In PubChem BioAssay (NCI):
This is part of a sample that, as a whole, favours compounds with a hit. Of some 83,000 tested, about 20% had one in any assay.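 48-hour exposure, single concentration, 96-well plates; percent growth endpoint where 0 means no net growth. Active: below 10.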 Values without a mark were called inactive. Active and inactive are the calls of the source.

How the values were obtained:
Assay in all cases: NCI-60 one-dose screen, 48 h (100 = growth as untreated, 0 = no growth, -100 = all killed)
Conditions in all cases: 10 µM unless noted
T-47D breast = test system: T-47D breast
BT-549 breast = test system: BT-549 breast
MDA-MB-435 melanoma = test system: MDA-MB-435 melanoma
SW-620 colon = test system: SW-620 colon
MCF7 breast = test system: MCF7 breast
HCT-116 colon = test system: HCT-116 colon
HCC-2998 colon = test system: HCC-2998 colon
KM12 colon = test system: KM12 colon

Row | Structure (SMILES) | growth (T-47D breast) | growth (BT-549 breast) | growth (MDA-MB-435 melanoma) | growth (SW-620 colon) | growth (MCF7 breast) | growth (HCT-116 colon) | growth (HCC-2998 colon) | growth (KM12 colon)
1 | O=c1c2ccccc2cc2n1CCN=C2c1ccccc1 | 91.7% | 116% | 104% | 96% | 94.7% | 106% | 109% | 104%
2 | Cc1ccccc1Nc1nc(SC(C)C)nc(-c2ccccc2)c1C#N | 88.1% | 97.1% | 44.9% | 43.1% | 51.6% | 2.97% (active) | 86.4% | 94.2%
3 | NCCNC(=O)c1cccc(COc2ccccc2NC(=O)c2cc(Br)c(Br)[nH]2)c1 | 75.9% | 130% | 96.2% | 35.1% | 16.9% | 20.2% | 99.8% | 89.7%
4 | COc1ccc(-c2c3c(cn2Cc2cccc(OC)c2)-c2oncc2CCC3)cc1 | 75.7% | 105% | 98.1% | 96.4% | 96.9% | 96.9% | 111% | 83.1%
5 | CC/C(=C(/c1ccc(Cl)cc1)c1ccc(OCCN)cc1)c1ccccc1 | 93.1% | 129% | 96.7% | 16.5% | 54.9% | 56% | 83.7% | 84.7%
6 | Cc1ccc2c(n1)C(=O)C(Cl)=C(Nc1ccc(C(F)(F)F)cc1)C2=O | -25.5% (active) | 130% | 95.8% | -10.5% (active) | -56.1% (active) | 1.42% (active) | 97.9% | 98.2%
7 | O=C1C(SCc2ccccc2)=C(Cl)CN1c1ccc(Cl)cc1 | 50.4% | 109% | 100% | 101% | 25.7% | 89.7% | 95.9% | 99.1%
8 | CS(=O)(=O)c1nccc(-c2c(-c3cccc(OCc4ccc(Cl)c(C(F)(F)F)c4)c3)nc3sccn23)n1 | -45.6% (active) | 101% | 103% | 61.2% | -67.8% (active) | 70.4% | -50.1% (active) | 37%
9 | Nc1cc(C(=O)N/N=C\c2ccc(OC(F)F)c(OC3CCCC3)c2)nn1CC(O)c1ccccc1 (stereo not given) | 83.6% | 118% | 103% | 103% | 89% | 103% | 114% | 95.6%
10 | Cc1[nH]c(C(=O)Nc2ccccc2OCc2cccc(C(=O)NC3CCCNC3)c2)c(Cl)c1Cl (stereo not given) | -9.08% (active) | 98.8% | -80.2% (active) | -68.8% (active) |  | -67% (active) | -90% (active) | -78.4% (active)
11 | CN1CCN(c2ccc(Nc3nc(NCCNS(=O)(=O)c4ccc5ccccc5c4)c4sccc4n3)cc2)CC1 | 55.2% | 86.7% | 53.7% | 35.2% | 32.9% | 14.7% | 72.3% | 86.7%
12 | O=C(COc1ccc(/C=C2\C(=O)Nc3ccc(Cl)cc32)cc1)Nc1ccc(Cl)cc1 | 68.8% | 70.2% | 55.6% | 45.5% |  | 15.9% | 89% | 43.2%
13 | Fc1cccc(Cl)c1/C=N/Nc1nc(N/N=C/c2c(F)cccc2Cl)nc(N2CCCCC2)n1 | 11% | 68.4% | 3.75% (active) | 17.2% | 3.1% (active) | 19.5% | 24.4% | 10.8%
14 | O=S(=O)(Oc1ccc(-c2cn3ccsc3n2)cc1)c1cccc(C(F)(F)F)c1 | 103% | 119% | 99.5% | 97.4% |  | 104% | 120% | 102%
15 | O=C(CSc1nnc(-c2ccc(Cl)cc2)n1-c1ccccc1)Nc1ccc(Cl)cc1 | 30.9% | 70.2% | 42.3% | 58.6% |  | 1.07% (active) | 70.1% | 57.6%
16 | Cc1[nH]c(C(=O)Nc2ccccc2OCc2cccc(C(=O)NCCN)c2)cc1Cl | 87.1% | 104% | 20.6% | 32.4% |  | 38.2% | 109% | 86.4%
17 | CCCCc1nc2c(N)nc3ccccc3c2n1Cc1cccc(CN)c1 | 74% | 28.1% | 4.8% (active) | 52.6% |  | 23% | 59.7% | 

Row | Structure (SMILES) | growth (T-47D breast) | growth (BT-549 breast) | growth (MDA-MB-435 melanoma) | growth (SW-620 colon) | growth (MCF7 breast) | growth (HCT-116 colon) | growth (HCC-2998 colon) | growth (KM12 colon)
18 | O=C(Nc1ccccc1)Nc1nc2ccc([N+](=O)[O-])cc2[nH]1 | 14.7% | 77.8% | 55.3% | 56% |  | 39.4% | 60.4% | 45.2%
19 | COc1cccc2c1C=CC1(O2)Oc2cccc(OC)c2C=C1C (stereo not given) | 45.7% | 25.1% | -10.1% (active) | 30% | 13.1% | 14% | 15.8% | 20.5%
20 | CC(=C(c1ccc(OCCN2CCCC2)cc1)c1ccc(OCCN2CCCC2)cc1)c1ccc(Cl)cc1 | -64.7% (active) | 55.8% | -89.7% (active) | -73.3% (active) | -75% (active) | -93.6% (active) | -57.1% (active) | -22.9% (active)
21 | NC1CC2(CCN(c3cnc(C(=O)Nc4cc(F)cc5cccnc45)cn3)CC2)C1 | 64.5% | 84.8% | 70.9% | 42.8% | 46.2% | 38.5% | 83.7% | 81.7%
22 | NC(=O)n1c(=O)n(-c2cccc(C(F)(F)F)c2)c(=O)c2cc(-c3ccc(F)cc3F)ccc21 | -14% (active) | -12.5% (active) | 0.406% (active) | 14.1% |  | 2.24% (active) | 10.7% | 5.24% (active)
23 | C/C(=N\NC(=O)/C=C/CC(=O)O)c1nnn(-c2ccc([N+](=O)[O-])cc2)c1C | 98.9% | 103% | 103% | 100% | 97.8% | 97.9% | 105% | 97.2%
24 | CCOC(=O)C1=C(C)NC(C)=C(C(=O)OC(C)C)C1c1cccc(C#N)c1 (stereo not given) | 95.1% | 126% | 104% | 99.2% | 94.5% | 94% | 104% | 98%
25 | CC(Nc1c(C#N)cnc2ccc(-c3cncc(O)c3)cc12)c1ccccc1 (stereo not given) | 6.53% (active) | -18.3% (active) | 25.2% | 10.1% | 0.808% (active) | 3.68% (active) | 19.5% | 4.85% (active)
26 | CCN(CC)CCOc1ccc(C(=C(c2ccccc2)C2CCCC2)c2ccc(OCCN(CC)CC)cc2)cc1 | 18.8% | -18.6% (active) | -10% (active) | 33.5% |  | 13.3% | -62.3% (active) | 
27 | CC(=C(c1ccc(OCCCN(C)C)cc1)c1ccc(OCCCN(C)C)cc1)c1ccc(Cl)cc1 | 74.9% | 109% | 89.3% | 87.8% |  | 64.6% | 81.7% | 84.2%
28 | C#Cc1nc(/C=C/CCCCCCC(=O)NO)cs1 | 51.6% | 88.9% | 55.3% | 29.3% | 48% | 20% | 108% | 74.7%
29 | CN1CCN(c2ccc(Nc3nc(NCCCNS(=O)(=O)c4ccc(Cl)cc4)c4sccc4n3)cc2)CC1 | 11.6% | -70.2% (active) | 7.33% (active) | 20.7% | 20% | 1.81% (active) | 20% | 23.3%
30 | Cn1cc(-c2nnc(N)nc2-c2c[nH]c3ccc(F)cc23)c2cc(Br)ccc21 | 29.4% | 11.1% | 3.84% (active) | 20.4% |  | 14.9% | 53.6% | 22.5%
31 | CCN(CC)c1ccc(/C=N/NC(=O)c2ccc(S(N)(=O)=O)cc2)c(O)c1 | 30.4% | 26.5% | 31.1% | 35% | 6.43% (active) | 24.2% | 37.3% | 24.2%
32 | C=C(C)[C@@H]1CC[C@]2(COCCCNCCCN)CC[C@]3(C)[C@H](CC[C@@H]4[C@@]5(C)CC[C@H](O)C(C)(C)[C@@H]5CC[C@]43C)[C@@H]12 | -53.3% (active) | -77.4% (active) | -95.8% (active) | -68.1% (active) | -75.4% (active) | -86.5% (active) | -71.5% (active) | -65.4% (active)
33 | Oc1[nH]c2ccc(Cl)cc2c1N=Nc1nc(N=Nc2c(O)[nH]c3ccc(Cl)cc23)nc(N2CCCCC2)n1 | 81.5% | 122% | 75.8% | 15.5% |  | 23.9% | 38.7% | 47.6%
